CYP2C9 inhib: human CYP2C9 inhibition; P11712; CYP2C9 Supersomes, luciferin-H conversion, luminescence; inhibition, % at 5 µM; 96,000 compounds, 20% hits;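 active = blocking of liver enzyme CYP2C9 beyond about 50% at 5 µM, limit read from the data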
Target sequence (P11712 whole entry, looked up): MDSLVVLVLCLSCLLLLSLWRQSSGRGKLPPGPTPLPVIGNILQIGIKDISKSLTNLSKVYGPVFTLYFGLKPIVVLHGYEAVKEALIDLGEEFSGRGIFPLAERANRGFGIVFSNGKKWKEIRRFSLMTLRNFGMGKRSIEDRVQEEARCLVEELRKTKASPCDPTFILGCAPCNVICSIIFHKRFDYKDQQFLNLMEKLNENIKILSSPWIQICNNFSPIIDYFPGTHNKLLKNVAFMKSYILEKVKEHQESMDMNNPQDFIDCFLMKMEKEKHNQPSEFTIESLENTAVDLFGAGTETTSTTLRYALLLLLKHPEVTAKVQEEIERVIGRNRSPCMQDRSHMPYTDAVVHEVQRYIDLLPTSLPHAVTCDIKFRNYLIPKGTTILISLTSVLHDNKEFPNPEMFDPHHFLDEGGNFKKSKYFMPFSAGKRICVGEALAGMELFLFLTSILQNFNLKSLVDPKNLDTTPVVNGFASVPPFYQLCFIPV
Mac1 fbg enh: enhancers of human CD11b/CD18 binding to fibrinogen; 93,000 compounds, 0.07% hits; P05107+P11215; activation, % at 10 µM; K562 CD11b/CD18 adhesion to fibrinogen, ATPlite luminescence;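 active = 10 µM primary screen giving 50% or more activity, confirmed by 40% or more on retest at that dose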
Mac1 fbg inh: blocks human CD11b/CD18 adhesion to fibrinogen; K562 CD11b/CD18 adhesion to fibrinogen, ATPlite luminescence; Mn2+ added to activate the integrin; inhibition, % at 10 µM; 93,000 compounds, 0.54% hits; AID 1497;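 active = primary inhibition of 50% or more at 10 µM, then 40% or more on retest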
CYP2C9 act: increases human cytochrome P450 2C9 activity. P11712. recombinant CYP2C9, luciferin-H conversion, luminescence; hits give high values; factor 1 = untreated enzyme, 0 = blocked. activation factor at 5 µM. 96,000 compounds, 1.4% hits;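 active = activation factor of 2 or more for CYP2C9 at a 5 µM dose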
CYP2C19 act: increases human CYP2C19 enzyme activity; P33261; recombinant CYP2C19, luciferin-H EGE luminescence; hits give high values; 0 = fully inhibited enzyme, 1 = untreated enzyme; activation factor at 5 µM; 96,000 tested, under 10 active; AID 1025;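 active = activation factor of at least 2 at 5 µM in the primary screen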
CYP2C19 inhib: blocks human cytochrome P450 2C19; P33261; inhibition, % at 5 µM; 96,000 compounds, 21% hits; AID 778; CYP2C19 Supersomes, luciferin-H EGE luminescence, 30 min;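 active = CYP2C19 inhibition above a set limit at 5 µM in the primary screen, cut at about 50% in these data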
Each line names hits and unclear results; the compound was inactive in the other large screens. In the library only some 28% were active in any assay of this set; here they are far more common.

Cc1ccc(N=C(NOCc2ccc(Cl)cc2Cl)c2nonc2N)c(C)c1	CYP2C9 inhib 73.7
O=C(O)CCCC(=O)NS(=O)(=O)c1ccc(Cl)cc1	none
COC(=O)C(NNc1ccccc1C)(NC(=O)c1ccc(F)cc1)C(F)(F)F (configuration not stated)	CYP2C9 inhib 53.8, CYP2C19 inhib 78.9
COC(=O)c1ccc(C(=O)OC)c(NC(=O)CSc2cccc[n+]2[O-])c1	none
Cc1cc(C(=O)N2CCN(C(=O)C3CCCO3)CC2)no1 (configuration not stated)	none
COc1ccccc1N/C(=N/c1nc(C)cc(C)n1)NC(C)=O	none
CC1CCCCN1c1ncnc2ccccc12 (configuration not stated)	Mac1 fbg inh 69.4
COc1ccccc1S(=O)Cc1ccc(C(=O)NC2CCCC2)o1 (configuration not stated)	CYP2C9 inhib 54.9
Cc1ccc(NC(=O)c2ocnc2C)cc1Cl	none
O=C1c2ccccc2S(=O)(=O)N1CC(O)Cn1ccc2ccccc21 (configuration not stated)	CYP2C9 inhib 70.8, CYP2C19 inhib 97.3
CCn1c(SCc2nc3ccccc3[nH]2)nnc1-c1ccc(OC)cc1	CYP2C19 inhib 81.9
Cc1nnsc1NC(=O)OCc1ccc(Cl)cc1Cl	CYP2C19 inhib 71
CCCCN1C(=O)NC(NC(=O)c2ccco2)(C(F)(F)F)C1=O (configuration not stated)	none (no result: Mac1 fbg enh, Mac1 fbg inh)
O=C(CCCCCN1C(=O)CCC1=O)Nc1ccc(Cl)c(C(F)(F)F)c1	CYP2C19 inhib 69.4
COc1ccc(S(=O)(=O)Nc2c(C(=O)O)[nH]c3ccccc23)c(OC)c1	CYP2C9 inhib 60.6
CN(C)c1ccc([N+](=O)[O-])cc1C(=O)O	none (no result: CYP2C9 inhib, CYP2C9 act, CYP2C19 act, CYP2C19 inhib)
O=C(CCS(=O)(=O)c1cccs1)N1CCN(c2ccc(F)cc2)CC1	CYP2C19 inhib 72.3 (no result: Mac1 fbg enh, Mac1 fbg inh)
COc1ccc(C(=O)n2c(SC)nc3cc4c(cc32)OCCO4)cc1	CYP2C9 inhib 54
O=C(Nc1ccccc1)c1ccc(S(=O)(=O)N2CCCC2)cc1	none
COc1ccccc1CNC(=O)c1ccc(NS(C)(=O)=O)cc1	CYP2C9 act 2
O=C(CSc1c[nH]c2ccccc12)N1CCOCC1	CYP2C19 inhib 84
N#CC(c1ccc(Cl)cc1)(c1ncc(C(F)(F)F)cc1Cl)N1CCOCC1 (configuration not stated)	none (no result: Mac1 fbg enh, Mac1 fbg inh)
C#CC(=O)N(c1cccc(OC)c1)C(C(=O)NC1CCCC1)c1cccs1 (configuration not stated)	CYP2C19 inhib 57.3
Cc1nnsc1NC(=O)OCC(C)(C)C	none
O=C(Nc1ccccc1)/C(=C\c1ccncc1)NC(=O)c1ccccc1	CYP2C9 inhib 95.6, CYP2C19 inhib 100.3 (no result: Mac1 fbg enh, Mac1 fbg inh)
Cc1nn(Cc2cccc(F)c2)c(C)c1NC(=O)c1ccc(COc2ccccc2Cl)cc1	CYP2C9 inhib 65.1
CCNC(=O)CCn1nc(-c2ccc(Cl)cc2)c2ccccc2c1=O	CYP2C19 inhib 65 (no result: Mac1 fbg enh, Mac1 fbg inh)
CNC(=O)c1csc(-c2ccc(C)cc2)n1	none
CCN1C/C(=C\c2cccc(C)c2)c2nc3ccccc3c(C(=O)O)c2C1	none (no result: Mac1 fbg enh, Mac1 fbg inh)
Cc1cc(NC(=O)Cn2nc(C(F)(F)F)c3c2CCC3)no1	none
Cc1ccc([N+](=O)[O-])cc1NC(=O)c1ccc(-c2ccccc2)cc1	CYP2C9 act 2.2
CS/C(=N\S(=O)(=O)c1ccc(Cl)cc1)c1ccccc1	CYP2C9 inhib 88.7, CYP2C19 inhib 95.6
c1coc(-c2nnc(SCc3nc4ccccc4[nH]3)o2)c1	none

Bioassay records from PubChem BioAssay.
